# Measurements as given in PubChem BioAssay AID504371 (National Center for Advancing Translational Sciences (NCATS), 2011).
# Results filed as inconclusive are left out. Entries that show only a call come without a potency. Calls of active or inactive are those of the source. Calls follow the shape of the dose curve; as a rule, active = well fitted curve in the direction sought with a large enough effect; inconclusive = small, poorly fitted or top-dose-only effect, or another doubt; inactive = no such curve, though single readings can be large or run the other way.
# Test: qHTS Assay for Compounds Blocking the Interaction Between CBF-beta and RUNX1 for the Treatment of Acute Myeloid Leukemia: ME-1 cellular proliferation, SAR for Probe
# Excerpt: NIH Chemical Genomics Center [NCGC] NIH Molecular Libraries Probe Production centers Network [MLPCN] MLPCN Grant: X01MH083259-01 Assay Submitter (PI): Paul Liu NCGC Assay Overview: Core Binding Factor (CBF) abnormalities are associated with 20-25% of all acute myeloid leukemias (AML), of which 5-10% are further sub classified as acute myelomonocytic leukemia with eosinophilia, also known as M4Eo in the FAB classification scheme. This subtype of leukemia is usually associated with chromosome 16 inversion (p13:q22). Chromosome 16 inversion results in formation of the fusion oncogene CBFB-MYH11, which encodes the fusion protein CBF-beta-SMMHC. […] It has been hypothesized that the interference of CBF-beta and RUNX1 binding could have therapeutic implications for patients with CBF mediated leukemias. We developed a CBF-beta and RUNX1 binding assay in AlphaScreenTM format and optimized it for high throughput screening to search for inhibitors. […]
# NCGC Assay protocol: 2uL/well media was dispensed per well into 1536-well white solid-bottom plates using Multidrop Combi dispenser. […] The plates were incubated at 37 °C with 5% CO2 and 95% humidity for 48 hours, and then ATP content was measured following the addition of 4uL/well of ATPlite reagent and a 20 min incubation on a ViewLux plate reader.
row,Compound,Potency
1,CCc1sc(N)nc1-c1ccc(OC)cc1,inactive
2,Nc1ccc(Cl)cc1C(=O)c1ccc[nH]1,109 µM (active)
